Holding throughout (test): NCI-60 one-dose screen, 48 h (100 = growth as untreated, 0 = no growth, -100 = all killed)
Holding throughout (details): 10 µM unless noted

The test system of experiment [1] is SK-MEL-2 melanoma.
Experiment [2] concerns EKVX NSCLC.
The test system of experiment [3] is SN12C renal.
Experiment [4] deals with UO-31 renal.
For experiment [5], the system named is TK-10 renal.
Experiment [6] deals with ACHN renal.
The subject of experiment [7] is CAKI-1 renal.
The subject of experiment [8] is A498 renal.
In experiment [9] the test system is CCRF-CEM leukemia.
The test system of experiment [10] is MOLT-4 leukemia.

The panel holds about 83,000 compounds, 20% with a hit somewhere; the sample as a whole holds those more often.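 Negative percent growth values reflect cell death: -40 means 40% of the cells present at the start died, and -100 means all died.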 A number with no mark means an inactive call. Calls of active or inactive are those of the source. How the source made its calls: active means growth percent below 10; inactive means the rest.

On to `CC1=C(C(=O)OCc2ccccc2)C(c2ccc(-n3cncn3)cc2)n2c(nc3ccccc32)N1` (stereo not given), for which the growth in experiment [1] is 80.6%; in [2], 48.4%; in experiment [3], 72.9%; in [4] it was 51.6%; in experiment [5] it was 89.7%; in experiment [6], 51.3%. For the same compound, the growth is 42.8% in [7], 79.8% in experiment [8], 16.1% in experiment [9] and 36.6% in [10].
As for `Nc1cc2ccccc2c(=O)n1NC(=O)c1ccc(I)cc1`, the growth was 102% in experiment [1]; 94.2% in experiment [2]; 107% in experiment [3]; 92% in [4]; 115% in [5]; 106% in experiment [6]. For the same compound, the growth is 83.6% in experiment [7], 103% in experiment [8], 97.8% in [9] and 99.2% in experiment [10].
For the compound `Cc1cc2nc3c4ccccc4n(CCCN(C)C)c3nc2cc1C`, the growth in experiment [1] is -90.1% (active); in experiment [2] it was -41.8% (active); in experiment [3], -27.6% (active); in experiment [4], 2.63% (active); in experiment [5] it was 8.05% (active); in experiment [6], 4.95% (active). Moreover, the growth in experiment [7] is 3.24% (active); in experiment [8] it was -39.6% (active); in experiment [9] it was 0.177% (active); in [10] it was 2.75% (active).
On to `Cn1cc(-c2nc(N)nnc2-c2c[nH]c3ccc(Br)cc23)c2cccnc21`, for which the growth in experiment [1] is 30.5%; in experiment [2], 67.4%; in experiment [3] it was 49.8%; in experiment [4], 48.9%; in experiment [5], 90.4%; in experiment [6], 50.6%. The growth in [7] is 47.9%; in experiment [8], 131%; in [9], 36.1%; in experiment [10], 27.5%.
For `N/C(=N\c1nc2ccccc2s1)NC(=O)NCCCCCCO`, the growth in experiment [1] is 50.1%; in [2], 19.6%; in experiment [3], 45.5%; in experiment [4] it was 43.5%; in [5] it was 51.2%; in experiment [6] it was 39.5%. Also, the growth is 32% in experiment [7], 61% in [8], 60.3% in [9] and 4.34% (active) in [10].
With `O=C(N1c2ccccc2Sc2ccccc21)n1ccc2cccnc21`, the growth is 73.6% in experiment [1]; 79.3% in [2]; 81.1% in experiment [3]; 55.6% in experiment [4]; 90.7% in [5]; 88.2% in experiment [6]. The growth in experiment [7] was 53.6%; in experiment [8], 109%; in experiment [9], 63.2%; in [10], 38.3%.
Consider `CCOC(=O)C1=C(N)N(c2ccccc2)C2=C(C(=O)CC(C)(C)C2)C1c1ccc(Cl)cc1Cl` (stereo not given), for which the growth in experiment [1] is -12.3% (active); in experiment [2] it was 18.8%; in [3] it was 20.6%; in [4] it was 16.8%; in [5], 36.6%; in experiment [6] it was 17.1%. In addition, the growth in experiment [7] was 23.1%; in [8], 46.8%; in experiment [9], 19.3%; in experiment [10], 7.23% (active).
Take `COC(=O)/C=C/c1cccc2c1C(=O)NC(C)(c1cc3cc4ccccc4cc3oc1=O)N2` (stereo not given): the growth in experiment [1] is 79.4%; in experiment [2], 67.5%; in [3], 35.1%; in experiment [4], 65.4%; in [5], 99.7%; in experiment [6] it was 40.1%. The growth is 61.9% in experiment [7], 90.6% in experiment [8], 53% in experiment [9] and 58.7% in experiment [10].
As to `COc1ccc2[nH]c(O)c(N=NC(=O)COc3ccc(NC(=O)Nc4ccccc4)cc3)c2c1`, the growth in [1] is 43.6%; in experiment [2], 65.4%; in experiment [3], 25%; in experiment [4] it was 94.5%; in experiment [5], 113%; in [6], 94.2%. Moreover, the growth in experiment [7] is 82.5%; in experiment [8], 71.7%; in experiment [9], 77.9%; in [10], 77.1%.
For `COc1ccc(/C=C2\C(=O)Nc3ccc(Cl)cc32)cc1OCc1ccccn1`, the growth in experiment [1] is 96.2%; in experiment [2], 23.8%; in experiment [3] it was 44.3%; in experiment [4] it was 5.88% (active); in experiment [5], 63.6%; in experiment [6], 12.2%. For the same compound, the growth was 24.3% in experiment [7], 120% in experiment [8], 50.8% in experiment [9] and 45.7% in experiment [10].
Consider `N#Cc1c(-c2cccc(Cl)c2Cl)cc(-c2ccc3ccccc3c2)[nH]c1=O`, for which the growth was 126% in [1]; 49% in [2]; 19.1% in experiment [3]; 24.6% in experiment [4]; 48.9% in experiment [5]; 40.8% in experiment [6]. For the same compound, the growth in experiment [7] was 47.2%; in experiment [8], 87.5%; in experiment [9] it was 38.3%; in experiment [10], 71.5%.
Consider `COc1ccc(-c2ccc(SCC(=O)Nc3ccc(S(N)(=O)=O)cc3Br)nn2)cc1`, for which the growth in [1] was 68.9%; in [2], 78%; in [3] it was 88.4%; in experiment [4] it was 88.3%; in experiment [5], 116%; in [6], 86.7%. Moreover, the growth is 63.1% in experiment [7], 89.8% in experiment [8], 98.7% in experiment [9] and 93.7% in experiment [10].
For the compound `C=C1CC[C@@H]2[C@]3(C)COC(c4cn[nH]c4-c4ccc(Br)cc4)O[C@@H]3CC[C@@]2(C)[C@@H]1C/C=C1/C(=O)OCC1O` (stereo not given in full), the growth in experiment [1] was -68.4% (active); in experiment [2] it was -51% (active); in experiment [3] it was -64.9% (active); in experiment [4], -92.1% (active); in experiment [5] it was -65% (active); in experiment [6], -100% (active). The growth in [7] was -40.9% (active); in experiment [8], 97.8%; in [9], -6.18% (active); in experiment [10], 2.63% (active).

The values are drawn from PubChem BioAssay (NCI).
